Where “and” joins values, the source holds several entries; their conditions need not be identical. Identical values can stand only once. In all, about 310,000 compounds went through this assay and about 11,000 (3.5%) were called active. Not shown: some 4% with an inconclusive outcome. The sample holds actives, similar compounds and a random draw of the others, so the mix is not that of the screen. The call rests on the fitted dose curve; in most records, active means well fitted inhibition curve with a large enough effect; inconclusive means small, poorly fitted or top-dose-only effect, or another doubt; inactive means no such curve, though single readings can be large or run the other way.
Potency means the concentration at half of the fitted maximal effect.

The target in the test is 4'-phosphopantetheinyl transferase ffp (Bacillus subtilis) (UniProt Q9F4F7). Kind of test: qHTS Assay for Inhibitors of Bacillus subtilis Sfp phosphopantetheinyl transferase (PPTase).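 Further: the enzyme is Sfp with the accession as filed and its product quenches rhodamine fluorescence.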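 On largest response in the series, negative = inhibition: 0% = enzyme reaction without inhibitor and -100% = no enzyme wells.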 The settings on record: Biochemical Sfp PPTase activity. In outline:
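Reaction rates are the 30-min fluorescence difference (ex 525, em 598 nm) in wells containing 15 nM Sfp, 5 uM rhodamine-CoA and 12.5 uM BHQ-2-YbbR at pH 7.6 with 10 mM MgCl2.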
For orientation: In qHTS, concentration-response curves come from the screen itself.
As to `COc1ccc(N2CCN(C(=O)c3cn(C)c4ccc(S(=O)(=O)N5CCOCC5)cc4c3=O)CC2)cc1`, the largest response in the series, negative = inhibition is 1.25% (inactive).
As for `COc1ccc(S(=O)(=O)N2CCC(C(=O)N3CCCC3)CC2)cc1C`, the largest response in the series, negative = inhibition is 9.47% (inactive).
For `COc1ccc(C)cc1NC(=O)CNCc1cccs1`, the largest response in the series, negative = inhibition is -7.78% (inactive).
Regarding `CCN1/C(=C/c2ccc3ccc(C)cc3[n+]2CC)Sc2ccccc21`, the largest response in the series, negative = inhibition is -8.02% (inactive).
As to `O=c1cc(CO)oc(C(Nc2cccc(C(F)(F)F)c2)c2ccccn2)c1O` (stereo unspecified), the Potency was 7.94 µM (active).
Take `O=C(NCc1ccco1)c1ccc([N+](=O)[O-])cc1Cl`: the largest response in the series, negative = inhibition is 22.8% (inactive).
Turning to `CCc1ccc2c(c1)C(c1ccc([N+](=O)[O-])cc1)=NNC(c1ccccc1)=N2`, the largest response in the series, negative = inhibition is -18% (inactive).
With `Cc1ccc(C)c(S(=O)(=O)N2CCCOC2CNC(=O)C(=O)NC2CCCCC2)c1` (stereo unspecified), the largest response in the series, negative = inhibition was 11.5% (inactive).
The same measure, in the same setting: then `CCOC(=O)Cc1csc(NC(=O)CSc2ccc(Br)cc2)n1`, with 11.6% (inactive).
For `COC(=O)c1c(NC(=O)c2ccc(S(=O)(=O)N3CCOCC3)cc2)sc2c1CCN(C(C)C)C2`, the largest response in the series, negative = inhibition was 6.28% (inactive).
On the same count and under the same terms, then `Cc1cc(C)cc(NC(=S)NCCCN2CCOCC2)c1`, with 3.01% (inactive).
Turning to `CC[C@]1([C@H]2O[C@@H]([C@@H]3O[C@](O)(CO)[C@@H](C)C[C@H]3C)C[C@H]2C)CC[C@@H]([C@]2(C)CC[C@@]3(C[C@@H](O)[C@@H](C)[C@@H]([C@H](C)[C@H](OC)[C@H](C)C(=O)O)O3)O2)O1`, the largest response in the series, negative = inhibition was 15.5% (inactive).
As for `COC(=O)C1=C(C)NC2=C(C(=O)c3ccccc32)C1c1ccc(-c2ccc(C(=O)O)cc2)o1` (stereo unspecified), the Potency is 14.1 µM (active).
`COC(=O)[C@@H]1CC2=CC(=O)CC[C@]2(C)[C@@]23O[C@@H]2C[C@@]2(C)[C@@H](CC[C@@]24CCC(=O)O4)[C@H]13`: the largest response in the series, negative = inhibition is 10% (inactive).
On to `Cc1cccc(COc2ccccc2/C=N/Nc2ccc([N+](=O)[O-])cc2)c1`, for which the largest response in the series, negative = inhibition was 24.5% (inactive).
With `COC(=O)c1cc(C)sc1NC(=O)CC1Nc2ccccc2NC1=O` (stereo unspecified), the Potency was 79.4 µM (active).
On to `O=C(OCCN=C1NS(=O)(=O)c2ccccc21)c1cccc([N+](=O)[O-])c1`, for which the largest response in the series, negative = inhibition is 0.751% (inactive).
`O=C(Nc1cccc(F)c1)[C@@H]1CCCN1`: the largest response in the series, negative = inhibition was 1.19% (inactive).
As for `Cc1nnc(NCCO)c2ccccc12`, the largest response in the series, negative = inhibition is 13.5% (inactive).
In the case of `COc1ccc(C2=NN(C(C)=O)C(c3ccccc3)C2)cc1` (stereo unspecified), the largest response in the series, negative = inhibition was 9.33% (inactive).
Regarding `O=c1oc(-c2ccco2)nc2sc3c(c12)CCCCC3`, the largest response in the series, negative = inhibition is 2.61% (inactive).
Consider `CN(C)c1nc(=Nc2cccc(Cl)c2)ss1`, for which the Potency is 10 µM (active).
`Cc1cccc(N=C2NN=C(c3c[nH]c4ccccc34)CS2)c1`: the largest response in the series, negative = inhibition is -49.9% (inactive).
On to `CN1C(=O)C(CC(=O)Nc2ccccc2)S/C1=N/c1nccs1` (stereo unspecified), for which the largest response in the series, negative = inhibition was 15.1% (inactive).
Take `Cc1cc(C)c(C#N)c(Nc2cccc(Br)c2)n1`: the largest response in the series, negative = inhibition is 6.8% (inactive).
Regarding `CC1(c2ccc3ccccc3c2)NC(=O)NC1=O` (stereo unspecified), the largest response in the series, negative = inhibition is 12% (inactive).
Still for that read-out and setting: to `Cc1cc(S(=O)(=O)NCC(C)C)ccc1OCC(=O)NC1CC1` belongs 18.8% (inactive).
Take `N#C/C(=C\c1ccc(O)c(O)c1)C(N)=O`: the Potency was 79.4 µM (active) and 56.2 µM (active).
`CCC/C(C)=N\Nc1nc2c(c(=O)n(C)c(=O)n2C)n1C`: the Potency was 39.8 µM (active).
For the compound `CCN1CCN(CCNC(=O)c2ccc3c(c2)NC(=O)/C(=C\c2ccc(OC)c(OC)c2)S3)CC1`, the largest response in the series, negative = inhibition is -5.49% (inactive).
For `NNc1nnc(NN)c2ccccc12`, the Potency is 89.1 µM (active).
With `COCCN1CCn2c(nc3cc(NS(C)(=O)=O)ccc32)C1`, the largest response in the series, negative = inhibition is 11.6% (inactive).
On the same count and under the same terms, then `O=C(O)c1cc2c(cc1NC(=O)c1c(F)cccc1Cl)OCCCO2`, with 14.9% (inactive); and `COc1cc(/C=C2\SC(=O)NC2=O)ccc1OCc1ccc(Cl)nc1`, with -9.24% (inactive); and `CC(C)C(=O)Nc1ccc2oc(=O)ccc2c1`, with 13.6% (inactive).
On to `Cc1cccc(-n2c(N)c(C(=O)N3CCN(C)CC3)sc2=S)c1`, for which the Potency is 3.55 µM (active).
Turning to `CC[C@@]12C=C(/C=C/c3ccccc3)[C@](CC)(C1)[C@H](c1ccccc1)CC2=O`, the largest response in the series, negative = inhibition was -22.6% (inactive).
The same measure, in the same setting: then `COc1ccc(CNC(=O)C(c2ccc(O)cc2)N(Cc2ccco2)C(=O)c2snc(C(N)=O)c2N)cc1` (stereo unspecified), with 8.78% (inactive); and `CCC(C)[C@H]1COCCS(=O)(=O)N1Cc1ccc(C)cc1` (stereo partly specified), with 13.1% (inactive).
For the compound `CC(C)Sc1nnc([C@H](Cc2ccccc2)NC(=O)OC(C)(C)C)o1`, the Potency is 50.1 µM (active).
For `COc1cccc(NC(=S)NCc2ccco2)c1`, the largest response in the series, negative = inhibition is 16.1% (inactive).
Same read-out and setting: to `CC(NC(=O)Nc1cccc([N+](=O)[O-])c1)c1ccc2c(c1)OCO2` (stereo unspecified) belongs -3.6% (inactive); to `O=C(Nc1cccc(C(F)(F)F)c1)c1cc(Br)cc(Br)c1O`, -10.2% (inactive); to `O=C(O)c1cccc(S(=O)(=O)Nc2ccc(O)cc2Sc2nc3ccccc3s2)c1`, -29.2% (inactive).
On to `COc1ccc(C(=O)CSc2n[nH]c(N)n2)cc1`, for which the Potency is 56.2 µM (active).
Regarding `Cc1ccc(SCC(CC(C)C)N2CCN(CCc3ccccc3)CCC2=O)cc1` (stereo unspecified), the largest response in the series, negative = inhibition is -29.9% (inactive).
For the compound `Oc1cc(O)c2c(c1)OC(c1ccc(O)c(O)c1)C(O)C2` (stereo unspecified), the Potency is 44.7 µM (active).
With `COc1ccc(C(C(=O)NC2CCCC2)N(CCCO)C(=O)Cn2nnc(-c3ccc(C)o3)n2)cc1` (stereo unspecified), the largest response in the series, negative = inhibition is 1.56% (inactive).
Same read-out and setting: then `Cc1ccc(C(=O)NCCN2CCOCC2)cc1C`, with 11.9% (inactive).
As for `COc1ccc2[nH]c3c(C)c4cc[n+](C)cc4c(C)c3c2c1`, the largest response in the series, negative = inhibition was -11.7% (inactive).
Regarding `Cc1ccc(S(=O)(=O)N(C)C)cc1NC(=O)c1ccccc1Br`, the largest response in the series, negative = inhibition was 14% (inactive).
In the case of `COc1ccc(CNC(=O)CCN2C(=O)c3ccccc3C2=O)cc1`, the largest response in the series, negative = inhibition was 10.6% (inactive).
On to `Cc1ccc(OCC(=O)Nc2nnc(-c3ccco3)s2)cc1`, for which the Potency is 79.4 µM (active).
`COc1ccc(S(=O)(=O)n2nc(C)c(S(=O)(=O)N3CCOCC3)c2C)cc1`: the largest response in the series, negative = inhibition is 8.67% (inactive).
On to `O=C(N/C(=C\c1ccc([N+](=O)[O-])cc1)C(=O)N1CCOCC1)c1cccc(Br)c1`, for which the largest response in the series, negative = inhibition is 3.86% (inactive).
Regarding `Cc1ccc(S(=O)(=O)CC(=O)NC(C)c2ccccc2)cc1` (stereo unspecified), the largest response in the series, negative = inhibition is 12.8% (inactive).
On the same count and under the same terms, to `Cc1nonc1NC(=O)c1oc2ccccc2c1C` belongs -2.27% (inactive); to `O=c1ccc2cc(S(=O)(=O)NCCCc3ccccc3)ccc2[nH]1`, 6.03% (inactive).
In the case of `CC(NCc1cccs1)C(=O)Nc1cc(Cl)cc(Cl)c1` (stereo unspecified), the largest response in the series, negative = inhibition is -16.2% (inactive).
In the case of `NC(=O)c1nsc(C(=O)N(CCCN2CCOCC2)C(C(=O)NC2CCCCC2)c2ccc(Cl)cc2)c1N` (stereo unspecified), the largest response in the series, negative = inhibition is 15% (inactive).
On the same count and under the same terms, to `COc1cccc([C@@H]2Oc3ccc(Br)cc3C(=O)[C@H]2OC(=O)NCCc2ccc(OC)c(OC)c2)c1` belongs -29.3% (inactive).

The values are drawn from PubChem BioAssay AID1490 (National Center for Advancing Translational Sciences (NCATS), 2009).
